# Measurements from the supplement of paper PMC10849652.
# Of roughly 7,900 targets only a part is listed; those with a hit were picked by preference. About 0.6% of all pairs of compound and target were hits. Unmarked numbers belong to inactive results.
# Tests used:
# Assay in all cases: log2 fold change, soluble protein after heating vs DMSO (PISA); higher = thermal stabilisation; K562 cells, 10 uM, 30 min; active = over 0.2 and 3.5 SD of the protein, either way, in both replicates (recomputed)
# erlotinib = compound: C#Cc1cccc(Nc2ncnc3cc(OCCOC)c(OCCOC)cc23)c1 [erlotinib]
# Procedure, shortened: (§1)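 Thermal stability values are relative to control samples and come from duplicates. They are expressed as log2 fold changes. For measurement, K562 cells (2×10^6 cells/mL) received 10 μM compound for 30 min, and aliquots were heated for 3 min over 48°C-58°C, pooled, and extracted at 4°C in PBS with 0.5% NP-40. Soluble protein, the supernatant after 21,000xg for 90 min, was quantified by TMTpro 16plex LC-MS/MS with equalised channel sums.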
# [1] = compound: C/C(=N\NC(=O)C1=CC(=CC=C1)S(=O)(=O)N2CCOCC2)/C3=C(C=CC(=C3)Cl)O
# Procedure, shortened: as §1
# [2] = compound: C1=CC(=C(C=C1Cl)C2=NC3=NC=CN=C3C(=N2)NC4=CC=NC=C4)F
# Procedure, shortened: as §1
# [3] = compound: C1=CC(=CC=C1C2=NC3=C(N2)C=C(C=C3)C(=O)N)OC4=CC=C(C=C4)Cl
# Procedure, shortened: as §1
# [4] = compound: C1=CC2=C(C=CC(=C2)/C=C\3/C(=O)NC(=NCC4=CC=CS4)S3)N=C1
# Procedure, shortened: as §1
# [5] = compound: C1=CC2=NC=CN=C2C=C1/C=C/3\C(=O)NC(=O)S3
# Procedure, shortened: as §1
# [6] = compound: C1=CC=C(C=C1)C2=NC(=C(N2)C3=CC=NC=C3)C4=CC(=C(C=C4)Cl)O
# Procedure, shortened: as §1
# [7] = compound: C1=CC=C2C(=C1)C3=NNC4=CC=CC(=C43)C2=O
# Procedure, shortened: as §1
# [8] = compound: C1CCN(C1)C(=O)NC2=CC=CC(=C2)NC3=NC=C(C(=N3)NCCC4=CN=CN4)Br
# Procedure, shortened: as §1
# [9] = compound: C1CN(CCC1(CC2=CC=C(C=C2)Cl)N)C3=NC=NC4=C3C=CN4
# Procedure, shortened: as §1
# Sequence of UniProt Q9UIQ6 (Q9UIQ6 whole entry, looked up): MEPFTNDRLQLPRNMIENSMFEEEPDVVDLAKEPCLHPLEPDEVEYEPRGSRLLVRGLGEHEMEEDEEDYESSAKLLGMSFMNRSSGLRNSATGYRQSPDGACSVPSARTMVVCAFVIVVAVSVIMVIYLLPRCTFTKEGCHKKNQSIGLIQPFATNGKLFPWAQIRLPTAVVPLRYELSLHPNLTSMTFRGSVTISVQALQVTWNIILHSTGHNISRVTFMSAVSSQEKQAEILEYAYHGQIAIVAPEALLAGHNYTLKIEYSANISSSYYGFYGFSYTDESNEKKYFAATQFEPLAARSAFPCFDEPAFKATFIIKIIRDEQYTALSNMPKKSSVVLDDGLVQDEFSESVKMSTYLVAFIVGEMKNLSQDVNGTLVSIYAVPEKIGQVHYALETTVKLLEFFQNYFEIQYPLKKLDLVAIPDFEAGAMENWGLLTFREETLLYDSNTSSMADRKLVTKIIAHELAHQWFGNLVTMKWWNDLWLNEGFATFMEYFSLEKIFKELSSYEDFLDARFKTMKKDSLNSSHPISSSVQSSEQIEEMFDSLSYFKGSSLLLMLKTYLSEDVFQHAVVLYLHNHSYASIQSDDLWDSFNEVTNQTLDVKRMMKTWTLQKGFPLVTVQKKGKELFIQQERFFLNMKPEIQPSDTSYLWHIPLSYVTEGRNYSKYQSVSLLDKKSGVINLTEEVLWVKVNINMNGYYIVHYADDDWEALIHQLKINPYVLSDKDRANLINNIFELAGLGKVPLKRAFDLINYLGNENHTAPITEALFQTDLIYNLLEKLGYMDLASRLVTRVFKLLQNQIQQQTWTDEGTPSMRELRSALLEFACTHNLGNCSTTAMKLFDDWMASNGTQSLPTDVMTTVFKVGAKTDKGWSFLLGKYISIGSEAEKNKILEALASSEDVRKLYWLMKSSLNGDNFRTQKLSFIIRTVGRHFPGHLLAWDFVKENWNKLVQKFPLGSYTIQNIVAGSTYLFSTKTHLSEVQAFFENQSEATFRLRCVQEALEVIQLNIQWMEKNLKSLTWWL
# Sequence of UniProt P01130 (P01130 whole entry, looked up): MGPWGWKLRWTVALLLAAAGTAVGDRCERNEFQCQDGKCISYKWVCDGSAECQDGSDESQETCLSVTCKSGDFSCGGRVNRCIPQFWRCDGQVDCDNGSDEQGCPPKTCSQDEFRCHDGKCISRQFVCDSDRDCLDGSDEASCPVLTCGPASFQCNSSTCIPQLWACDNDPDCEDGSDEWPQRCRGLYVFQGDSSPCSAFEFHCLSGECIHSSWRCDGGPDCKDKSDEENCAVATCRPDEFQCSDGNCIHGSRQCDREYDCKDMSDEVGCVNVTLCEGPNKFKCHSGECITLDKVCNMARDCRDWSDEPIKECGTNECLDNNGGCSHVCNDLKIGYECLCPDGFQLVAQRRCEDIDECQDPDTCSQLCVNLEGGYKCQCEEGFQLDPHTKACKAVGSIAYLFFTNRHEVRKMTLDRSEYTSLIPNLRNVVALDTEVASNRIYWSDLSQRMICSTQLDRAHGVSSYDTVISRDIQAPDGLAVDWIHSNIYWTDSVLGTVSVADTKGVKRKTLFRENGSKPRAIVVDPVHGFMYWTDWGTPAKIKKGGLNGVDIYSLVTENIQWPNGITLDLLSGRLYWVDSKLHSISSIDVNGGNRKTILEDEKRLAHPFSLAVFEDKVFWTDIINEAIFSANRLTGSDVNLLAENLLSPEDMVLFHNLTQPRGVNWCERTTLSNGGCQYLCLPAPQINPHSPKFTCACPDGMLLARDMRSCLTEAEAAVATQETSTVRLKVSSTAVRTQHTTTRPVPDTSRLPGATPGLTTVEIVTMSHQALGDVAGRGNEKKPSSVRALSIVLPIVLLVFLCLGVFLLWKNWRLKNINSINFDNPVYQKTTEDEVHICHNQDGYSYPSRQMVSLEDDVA
# Sequence of UniProt Q9NQX7 (Q9NQX7 whole entry, looked up): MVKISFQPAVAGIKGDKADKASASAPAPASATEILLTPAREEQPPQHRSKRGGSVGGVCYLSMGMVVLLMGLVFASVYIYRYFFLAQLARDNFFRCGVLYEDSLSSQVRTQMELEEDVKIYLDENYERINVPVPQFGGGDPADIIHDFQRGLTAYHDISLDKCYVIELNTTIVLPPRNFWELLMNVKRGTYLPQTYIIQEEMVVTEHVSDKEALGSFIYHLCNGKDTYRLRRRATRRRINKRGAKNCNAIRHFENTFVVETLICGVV
# Sequence of UniProt Q9BU23 (Q9BU23 whole entry, looked up): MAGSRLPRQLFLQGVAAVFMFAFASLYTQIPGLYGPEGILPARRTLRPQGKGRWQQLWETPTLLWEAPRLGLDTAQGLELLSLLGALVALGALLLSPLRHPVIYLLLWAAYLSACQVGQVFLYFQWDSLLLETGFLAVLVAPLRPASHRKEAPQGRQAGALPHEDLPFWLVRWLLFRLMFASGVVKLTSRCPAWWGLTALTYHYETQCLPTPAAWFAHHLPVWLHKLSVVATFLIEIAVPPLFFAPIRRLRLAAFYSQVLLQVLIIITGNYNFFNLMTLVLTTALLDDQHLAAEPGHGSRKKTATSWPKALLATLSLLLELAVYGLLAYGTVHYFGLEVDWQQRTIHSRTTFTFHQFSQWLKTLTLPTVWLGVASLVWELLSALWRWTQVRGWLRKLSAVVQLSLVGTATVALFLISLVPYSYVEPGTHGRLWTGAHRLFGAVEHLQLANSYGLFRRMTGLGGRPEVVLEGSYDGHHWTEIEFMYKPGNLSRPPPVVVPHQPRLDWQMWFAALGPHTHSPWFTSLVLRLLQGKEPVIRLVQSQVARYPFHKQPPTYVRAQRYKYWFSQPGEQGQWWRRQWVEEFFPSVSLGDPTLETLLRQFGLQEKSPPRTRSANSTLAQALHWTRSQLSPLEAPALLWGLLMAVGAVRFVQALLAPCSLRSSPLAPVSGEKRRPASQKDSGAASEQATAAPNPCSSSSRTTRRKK
# Sequence of UniProt Q96P70 (Q96P70 whole entry, looked up): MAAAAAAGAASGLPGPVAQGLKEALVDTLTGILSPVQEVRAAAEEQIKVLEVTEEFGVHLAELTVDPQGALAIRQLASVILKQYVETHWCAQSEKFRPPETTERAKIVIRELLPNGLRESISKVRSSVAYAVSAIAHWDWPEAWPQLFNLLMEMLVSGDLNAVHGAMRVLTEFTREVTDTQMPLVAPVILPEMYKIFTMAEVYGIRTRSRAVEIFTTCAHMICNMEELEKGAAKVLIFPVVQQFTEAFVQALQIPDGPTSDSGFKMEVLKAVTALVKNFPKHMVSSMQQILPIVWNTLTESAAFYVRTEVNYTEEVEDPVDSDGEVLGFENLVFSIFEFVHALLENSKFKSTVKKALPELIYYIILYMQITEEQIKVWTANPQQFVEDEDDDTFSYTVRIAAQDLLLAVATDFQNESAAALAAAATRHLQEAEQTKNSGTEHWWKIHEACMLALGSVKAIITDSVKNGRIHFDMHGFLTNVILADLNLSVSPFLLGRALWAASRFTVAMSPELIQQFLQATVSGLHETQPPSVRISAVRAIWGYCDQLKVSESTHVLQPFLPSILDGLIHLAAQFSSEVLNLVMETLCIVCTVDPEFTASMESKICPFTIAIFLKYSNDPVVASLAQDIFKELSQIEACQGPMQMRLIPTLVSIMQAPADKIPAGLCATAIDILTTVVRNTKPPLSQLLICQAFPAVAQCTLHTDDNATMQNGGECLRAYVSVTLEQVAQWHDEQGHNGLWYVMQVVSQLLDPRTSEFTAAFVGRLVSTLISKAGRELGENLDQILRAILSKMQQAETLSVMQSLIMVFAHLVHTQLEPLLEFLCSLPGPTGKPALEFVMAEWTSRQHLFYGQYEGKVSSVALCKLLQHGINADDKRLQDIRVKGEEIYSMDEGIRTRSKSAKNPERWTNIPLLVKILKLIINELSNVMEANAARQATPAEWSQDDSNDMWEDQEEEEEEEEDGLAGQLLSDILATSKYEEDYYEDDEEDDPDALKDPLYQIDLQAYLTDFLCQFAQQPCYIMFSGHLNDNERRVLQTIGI
# Sequence of UniProt P33947 (P33947 whole entry, looked up): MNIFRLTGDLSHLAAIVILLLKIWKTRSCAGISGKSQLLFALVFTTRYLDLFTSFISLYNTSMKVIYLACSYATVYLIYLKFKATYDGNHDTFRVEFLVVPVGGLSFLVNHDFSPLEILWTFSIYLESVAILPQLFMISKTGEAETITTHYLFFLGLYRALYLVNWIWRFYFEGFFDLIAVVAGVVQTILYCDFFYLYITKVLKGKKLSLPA
# Sequence of UniProt O14733 (O14733 whole entry, looked up): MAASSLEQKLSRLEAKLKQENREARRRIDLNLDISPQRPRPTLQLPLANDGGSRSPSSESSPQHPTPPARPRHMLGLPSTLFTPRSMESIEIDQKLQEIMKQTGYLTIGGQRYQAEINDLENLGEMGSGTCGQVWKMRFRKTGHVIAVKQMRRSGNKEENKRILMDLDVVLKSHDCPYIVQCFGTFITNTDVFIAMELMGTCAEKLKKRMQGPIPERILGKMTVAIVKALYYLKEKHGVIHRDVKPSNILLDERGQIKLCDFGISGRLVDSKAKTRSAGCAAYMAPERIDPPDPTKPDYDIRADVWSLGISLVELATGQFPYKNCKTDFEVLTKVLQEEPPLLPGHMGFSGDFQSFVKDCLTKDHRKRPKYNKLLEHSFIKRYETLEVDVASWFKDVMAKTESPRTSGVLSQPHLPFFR
# Sequence of UniProt O14880 (O14880 whole entry, looked up): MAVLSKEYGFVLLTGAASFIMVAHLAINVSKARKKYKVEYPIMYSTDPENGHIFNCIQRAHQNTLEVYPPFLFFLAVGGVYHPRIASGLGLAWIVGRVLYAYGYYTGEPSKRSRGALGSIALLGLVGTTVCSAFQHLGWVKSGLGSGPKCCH
# Sequence of UniProt Q96G25 (Q96G25 whole entry, looked up): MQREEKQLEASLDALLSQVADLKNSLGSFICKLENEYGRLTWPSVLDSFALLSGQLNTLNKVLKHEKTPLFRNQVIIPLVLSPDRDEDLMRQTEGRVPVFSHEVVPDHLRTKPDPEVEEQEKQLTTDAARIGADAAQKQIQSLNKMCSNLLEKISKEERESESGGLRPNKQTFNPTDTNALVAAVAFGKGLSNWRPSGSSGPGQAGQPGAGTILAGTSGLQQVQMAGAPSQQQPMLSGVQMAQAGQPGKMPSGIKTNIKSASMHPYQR
Target,log2 fold change (erlotinib),log2 fold change [1],log2 fold change [2],log2 fold change [3],log2 fold change [4],log2 fold change [5],log2 fold change [6],log2 fold change [7],log2 fold change [8],log2 fold change [9]
LENG8 (UniProt Q96PV6),-0.072,0.133,0.091,0.108,-0.024,-0.037,-0.141,0.096,0.152,-0.229
LMF2 (UniProt Q9BU23),-0.017,0.002,-0.005,0.434 (active),0.055,-0.012,0.006,0.052,-0.021,0.021
MED8 isoform 2 (UniProt Q96G25),0.017,-0.19,-0.056,0.035,-0.031,0.152,-0.153,-0.196,–,–
ITM2C (UniProt Q9NQX7),-0.078,-0.019,0.013,-0.297,-0.023,0.062,-0.029,0.052,–,–
MAGI1 (UniProt Q96QZ7),-0.022,0,-0.083,0.049,-0.008,0.018,-0.015,-0.016,0.012,-0.047
MAP3K20 (UniProt Q9NYL2),0.014,-0.013,-0.009,0.043,-0.009,0.038,-0.011,-0.106,-0.046,-0.036
KPNA1 (UniProt P52294),-0.042,0.09,-0.053,-0.037,-0.011,0.009,0.035,-0.061,-0.032,-0.07
IPO9 (UniProt Q96P70),-0.021,0.073,0.01,-0.061,0.023,0.096,-0.035,-0.024,-0.02,0.052
MAP2K7 isoform 4 (UniProt O14733),0.021,-0.005,0.061,0.017,0.01,0.017,-0.009,-0.032,-0.012,0.023
LEO1 (UniProt Q8WVC0),0.132,0.108,0.194,-0.079,-0.006,0.007,-0.035,-0.039,-0.076,-0.045
LNPEP (UniProt Q9UIQ6),-0.005,-0.002,0.046,0.016,0.019,0.034,0.067,-0.008,-0.01,0.042
ILF2 (UniProt Q12905),-0.098,-0.087,-0.214,0.009,-0.088,0.066,-0.035,-0.011,-0.005,-0.175
MICU1 isoform 3 (UniProt Q9BPX6),-0.02,-0.026,-0.022,0.002,-0.009,0.007,-0.054,0.008,0.013,-0.015
MAP3K4 isoform 2 (UniProt Q9Y6R4),-0.027,0.019,0.036,-0.023,0.039,-0.017,-0.023,-0.031,0.034,0.07
LMNA (UniProt P02545),-0.025,0.116,0.009,-0.106,-0.031,0.035,-0.049,-0.171,-0.086,0.013
MAP4 isoform 5 (UniProt P27816),0.056,-0.214,0.038,-0.067,-0.031,-0.116,-0.051,0.152,–,–
MAP3K7 (UniProt O43318),0.078,0.009,-0.067,-0.091,0.034,-0.031,-0.016,0.113,-0.005,-0.168
KMT2C isoform 3 (UniProt Q8NEZ4),0.038,-0.032,0.006,0.012,0.078,0.021,-0.194,-0.056,0.003,0.018
MEAK7 (UniProt Q6P9B6),0.015,-0.005,0.023,0.054,0.069,0.014,-0.062,0.092,-0.042,-0.017
LYN (UniProt P07948),-0.073,0.044,-0.171,0.007,0.005,-0.028,-0.014,-0.253,0.035,-0.015
LIMD1 (UniProt Q9UGP4),0.017,0.058,0.062,-0.019,-0.01,0.077,0.013,0.006,-0.045,0.042
MARK2 (UniProt E9PC69),0.12,0.091,0.043,-0.042,0.115,-0.1,-0.014,-0.756 (active),-0.227,-0.126
MGST3 (UniProt O14880),-0.025,-0.03,0.013,0.003,0.006,0.041,-0.022,-0.023,0.019,0.016
LDLR (UniProt P01130),-0.035,0.003,-0.04,0.03,-0.018,0.025,0.011,-0.113,0.025,0.051
ILKAP (UniProt Q9H0C8),0.096,0.26,0.071,-0.02,0.126,0.011,0.022,0.088,-0.092,-0.076
MAP4 (UniProt P27816),0.003,-0.041,0.006,-0.009,-0.039,0.011,-0.007,-0.02,-0.025,0.015
MASTL (UniProt Q96GX5),0.008,0.045,0.026,-0.015,-0.076,0.124,-0.087,0.007,–,–
L2HGDH (UniProt Q9H9P8),0.027,0.169,0.009,0.043,0.07,0.01,0.05,0.093,-0.005,-0.007
KDELR2 (UniProt P33947),-0.06,-0.052,0.048,-0.02,0.042,0.024,0.201,0.048,-0.102,0.019
KCT2 (UniProt Q8NC54),0.069,0.019,0.064,0.061,-0.005,0.075,0.096,-0.005,-0.028,0.056
